Experimental findings from PubChem BioAssay AID588850 (Sanford-Burnham Center for Chemical Genomics, 2011) are described below.

The campaign covered roughly 360,000 compounds. About 3,100 (0.86%) were called active.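 The calls were made as follows: active = at least 50% inhibition at 5 µM, scaled per plate between neutral and stimulator controls; inactive = the rest.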 What follows is part of a selection rich in actives, with near analogues and random picks from the rest.

The assay is described as follows: NF-kB reporter blockers in CF airway cells – cell-based, GFP fluorescence, uHTS, primary screen (AID 588850).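 Also: PAF is a Pseudomonas aeruginosa culture filtrate used as stimulus; plate controls were PAF-stimulated DMSO wells for no effect and unstimulated DMSO wells for full effect.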 As to conditions: KKLEB NF-kB-GFP reporter, PAF-induced, GFP fluorescence overnight; at 5 µM; stronger effect = higher value.
In general, inhibition refers to the relative decrease from the control value, in per cent. For the molecule `COc1cc(C2c3cc4c(cc3C(O)C3COC(=O)C23)OCO4)cc(OC)c1OC` (stereo not drawn), the inhibition is 50.8% (active).
In the case of `Cc1cn([C@H]2C[C@H](O)[C@@H](CNC(=O)[C@H](N)Cc3cccnc3)O2)c(=O)[nH]c1=O` it was -3.6% (inactive); in that of `O=S(=O)(Nc1ccc(OC(F)(F)F)cc1)c1cccc2nonc12`, -3.9% (inactive).
Consider `CC(=O)N(CN1C(=O)C2CC=CCC2C1=O)c1cccc(Cl)c1` (stereo not drawn), for which the inhibition is -5.3% (inactive).
`CN(C)S(=O)(=O)c1ccc(N2CCCC2)c(C(=O)Nc2ccc(Br)cc2F)c1`: the inhibition is 21.3% (inactive).
`COCCCNc1ccn2nc(-c3ccc(CC(C)C)cc3)cc2n1`: the inhibition was -77.9% (inactive).
Then `CC[C@H]1CN2CCc3cc(OC)c(OC)cc3[C@@H]2C[C@@H]1C[C@H]1NCCc2cc(OC)c(OC)cc21`, with 82.5% (active); and `CS(=O)(=O)N(CC(=O)Nc1ccc(F)cc1F)c1cccc([N+](=O)[O-])c1`, with 10.1% (inactive).
In the case of `Cc1ccc(NC(=O)Nc2cc(-c3ccccc3)nn2C)cc1Cl` it was -3.9% (inactive); in that of `COCCNC(=O)c1ccc2c(c1)ncn2-c1ccc(C)c(Cl)c1`, -3.6% (inactive).
As to `COc1ccc(C(C#N)=C2C=CC(=NO)c3ccccc32)cc1`, the inhibition is 84.7% (active).
With `CC(NC(=O)c1cc2cc(Cl)ccc2oc1=N)c1ccccc1` (stereo not drawn), the inhibition is 23.8% (inactive).
`O=C(CSc1ccccc1)Nc1nnc(/C=C/c2ccccc2)s1`: the inhibition is 22.7% (inactive).
Then `C=CCN1C(=O)C(Cc2ccc(OCC)cc2)SC1=Nc1ccc(C(=O)O)cc1` (stereo not drawn), with 4.1% (inactive); and `COc1ccc(C2=NO[C@@H]3C(=O)N(Cc4ccccc4)C(=O)[C@H]23)cc1OC`, with 11% (inactive).
Consider `Cc1ccc(-n2cc(CN(C)Cc3nccn3C)c(-c3cccc(C)c3)n2)cc1`, for which the inhibition is 28.4% (inactive).
Then `Cc1ccc(NC(=O)CN(C)C(=O)COC(=O)c2nccnc2N)cc1`, with -12.4% (inactive); and `C=CCn1c(C2CC(=O)N(c3ccc(C)cc3)C2)nc2ccccc21` (stereo not drawn), with -16.5% (inactive).
Consider `COCOCCn1cc(CN2CCS(=O)(=O)N(Cc3ccc(-c4ccc(OC)cc4)cc3)C(CC(C)C)C2=O)nn1` (stereo not drawn), for which the inhibition is -5% (inactive).
Then `COC(=O)c1ccc(C(=O)Nc2cc(Cl)ccc2Cl)cc1NC(=O)c1ccccc1C`, with 54% (active); and `CC(C)NS(=O)(=O)c1ccc(CCC(=O)N2CCOCC2)cc1`, with 5% (inactive).
Then `N#CCCn1ncc2ccccc21`, with -11.2% (inactive); and `CC(=O)c1c(OCC(=O)N(C)C2CCCCC2)ccc2c(C)cc(=O)oc12`, with -24.1% (inactive); and `CCCn1nc(C(=O)NNC(=O)CSCC(=O)Nc2cc(C)on2)c2ccccc2c1=O`, with 16.2% (inactive).
In the case of `COc1ccc(-c2cc3nc(NCCOc4ccccc4)ccn3n2)cc1` it was 20.8% (inactive); in that of `CCNC(=O)C1CCCN(C(=O)c2ccc(OC)cc2OC)CC1` (stereo not drawn), -9.2% (inactive); in that of `CCN(CC(=O)Nc1cc(Cl)ccc1C)C(=O)CSCc1ccc(C)cc1`, -25.2% (inactive).
`Cc1ccc(S(=O)(=O)Nc2ccc(F)c(S(=O)(=O)N3CCOCC3)c2)cc1`: the inhibition was -4.8% (inactive).
On to `O=C(O)c1cc(S(=O)(=O)N(Cc2ccccc2)c2cccc(C(F)(F)F)c2)ccc1Cl`, for which the inhibition is -4.7% (inactive).
In the case of `O=C(Nc1ccc(S(=O)(=O)N2CCCCCC2)cc1)c1c(F)cccc1F` it was -20.3% (inactive); in that of `CCOC(=O)c1cc(C(=O)Nc2ccc(S(=O)(=O)Nc3ccc(OC)cc3)cc2)nn1C`, -4.7% (inactive); in that of `O=C(CCl)Nc1cccc(CP(=O)(c2ccccc2)c2ccccc2)c1`, 58% (active).
Turning to `O=C(c1c(F)cccc1F)N1CCN(c2ncc(Br)cn2)CC1`, the inhibition was -1.3% (inactive).
In the case of `CC(=O)c1cccc(NC(=O)C2CCN(C(=O)c3ccccc3Cl)CC2)c1`, the inhibition is 4.3% (inactive).
As for `ONC(=Nc1ccc(Cl)cc1)c1ccccc1Cl`, the inhibition was 9.7% (inactive).
In the case of `O=C(c1cccnc1)N(Cc1ccccc1)C(=O)c1cccnc1` it was 11.6% (inactive); in that of `O=C(CCl)Nc1ccc(Sc2ccc(NC(=O)CCl)cc2)cc1`, 93.7% (active); in that of `COc1cc(/C=C/C(=O)O)cc(S(=O)(=O)Nc2ccccc2C(=O)NCCc2ccccc2)c1OC`, -10.9% (inactive).
In the case of `CC(OC(=O)CNC(=O)c1ccc(Cl)c([N+](=O)[O-])c1)C(=O)NCc1ccco1` (stereo not drawn), the inhibition is 5.2% (inactive).
Turning to `COc1ccc(-c2ccc(CN3C(C(C)C)C(=O)N(Cc4cn(CC5CCCCC5)nn4)CCS3(=O)=O)cc2)cn1` (stereo not drawn), the inhibition is -2.4% (inactive).
Then `Cn1cc([N+](=O)[O-])c(C(=O)Nc2ccc3c(c2)OCCO3)n1`, with 15.1% (inactive); and `COc1ccc(CNC(=O)/C(C#N)=C/c2cccc(OC)c2OC)cc1`, with 59.3% (active); and `CC1C(=O)N(Cc2cn(Cc3ccco3)nn2)CCS(=O)(=O)N1Cc1ccc(-c2cccc(CO)c2)cc1` (stereo not drawn), with 3.2% (inactive).
`c1ccc(CNc2ncnc3[nH]ncc23)cc1`: the inhibition was 0.6% (inactive).
As to `CN(C)C(=O)Cn1c(=O)n(S(=O)(=O)c2ccccc2)c2ccccc21`, the inhibition was 5.9% (inactive).
Then `CC(=O)c1ccc(-c2cnc3c(NC=O)cc(-c4cccc(NS(C)(=O)=O)c4)cn23)cc1`, with 74.7% (active); and `Cc1ccc(N(CCC(=O)O)S(=O)(=O)c2cccc(C(F)(F)F)c2)cc1`, with 11% (inactive).
Then `O=C(Nc1ccc(Br)c2cccnc12)c1ccc(Cn2cc([N+](=O)[O-])cn2)o1`, with 14.3% (inactive); and `Cc1ccc(Cc2c(-c3ccco3)nc3ccc(Cl)cn23)cc1`, with 66.3% (active).
Regarding `COc1ccc(C(N)c2csc(NC(=O)Nc3cccc(C(F)(F)F)c3)n2)cc1` (stereo not drawn), the inhibition was 24.7% (inactive).
Then `Cc1oc2c(c1C(=O)N1CCOCC1)C(=O)c1ccccc1C2=O`, with 72.2% (active); and `Cc1ccc(C=O)c([B-](F)(F)F)c1`, with -9.8% (inactive).
Then `CCOc1ccc(CCN2C(=S)N([C@@H](CC(C)C)CN3CCC[C@@H]3CN3C(=S)NC[C@@H]3Cc3ccc(O)cc3)C[C@@H]2CC(C)C)cc1`, with 13.3% (inactive); and `CN(CC(=O)NCC(c1ccccc1)N1CCCC1)S(=O)(=O)c1ccc(Cl)cc1` (stereo not drawn), with -5.7% (inactive).
With `C=CCSc1nsc(NC(=O)Nc2cccc(C(C)=O)c2)n1`, the inhibition is 86.3% (active).
For `COc1cccc2sc(N(CCCN(C)C)C(=O)CCS(=O)(=O)c3ccccc3)nc12`, the inhibition was 88.4% (active).
Then `C#CCN(C[C@H]1[C@H](OC(=O)NC2CCCC2)[C@H](OC(=O)NC2CCCC2)C[C@H]2C(=O)N(c3ccccc3)C(=O)[C@@H]12)S(=O)(=O)c1ccc(C)cc1`, with 15.8% (inactive).
Then `Cc1ccc(S(=O)(=O)CCC(=O)Nc2nnc(CC(C)C)s2)cc1`, with 8.1% (inactive); and `CCCCC(CC)CNCc1cccn1CCN1CCOCC1` (stereo not drawn), with -18.7% (inactive); and `NC1=CC(=O)C(=O)c2cccnc21`, with 92.2% (active).
Then `COc1cc(OC)cc(C(=O)N[C@H](C(=O)OCC(=O)NC(C)c2ccccc2)C(C)C)c1` (stereo partly drawn), with 21.2% (inactive); and `O=Cc1c(NCCc2cccc(F)c2)c2ccccc2[nH]c1=O`, with 5% (inactive).
Regarding `C[C@@H]1Cn2cnc(C(=O)Nc3ccc(CNC(=O)OC(C)(C)C)cc3)c2C(=O)N1`, the inhibition is -14.7% (inactive).
`CN(CC(=O)NCCc1ccccn1)S(=O)(=O)c1ccc(Cl)cc1`: the inhibition was -8% (inactive).
With `CS(=O)(=O)c1cccc(-c2ccc3nncn3c2)c1`, the inhibition was 5.2% (inactive).
For the molecule `CCc1nc2c(OCCc3cccc(OC)c3)cccn2c1N(C)C(=O)c1ccc(C)cc1`, the inhibition is 5.8% (inactive).
In the case of `COc1cccc2c1C(=O)c1c(O)c3c(c(O)c1C2=O)CC(O)(C(C)=NNC(=O)c1ccc(Cl)c(Cl)c1)CC3OC1CC(N)C(O)C(C)O1` (stereo not drawn) it was 81.2% (active).
In the case of `CCOC(=O)C(=Cc1ccccc1OC)C(=O)OCC` it was 26.4% (inactive); in that of `O=C(Nc1ccc(C(=O)N2CCOCC2)cc1)Nc1cccc(C(F)(F)F)c1`, 55.4% (active); in that of `CC1(C(=O)NS(=O)(=O)c2ccccc2)CCN1C(=O)C/C=C/c1ccccc1` (stereo not drawn), 0.3% (inactive).
In the case of `O=C(Nc1cccc2ccccc12)c1[nH]c(-c2ccccc2)c2c1C(=O)N(C1CC1)C2=O` it was 63.7% (active); in that of `COc1cccc(Cn2cc(/C=N/NC(=O)c3cc(O)cc(O)c3)c3ccccc32)c1`, 1.7% (inactive); in that of `COc1ccc(C(=NN)c2ccc(OC)cc2)cc1`, -2.7% (inactive).
With `Cc1ccc(C)c(Cn2nnc3c(=O)[nH]c(C(=O)Nc4ccc(F)cc4)nc32)c1`, the inhibition is 22.5% (inactive).
For `CCOC(=O)c1c(C)[nH]c(C)c1C(=O)CSc1nc(N)cc(N)n1`, the inhibition was -5.9% (inactive).
With `CCOC(=O)CSc1ccccn1`, the inhibition is -2.8% (inactive).
For `Cc1ccc(CC(=O)Nc2ccc(OC(F)F)c(Cl)c2)cc1C`, the inhibition was 2.1% (inactive).
Then `S=C(Nc1cccnc1)Nc1ccccn1`, with -6.9% (inactive).
Consider `NS(=O)(=O)c1ccc(CCNC(=O)CCCn2c(SCC(=O)N3CCCC3)nc3ccsc3c2=O)cc1`, for which the inhibition was -8.6% (inactive).
Regarding `CCCN(CCC)C(=S)Nc1cc(C(=O)OC)ccc1C(=O)OC`, the inhibition was 10.8% (inactive).
Then `O=C(Nn1cc(C(=O)N2CCN(c3ccccc3F)CC2)c2ccccc2c1=O)c1cnccn1`, with -8.3% (inactive).
As for `O=c1nc(N2CCOCC2)nc2n1CCO2`, the inhibition was -13% (inactive).
Then `CC(C)=CC(=O)Nc1nnc(-c2ccc(F)cc2)s1`, with 0.2% (inactive).
In the case of `CC(C)(C)NC(=O)Cn1c(SCC(=O)Nc2nccs2)nc2ccccc21` it was -6.3% (inactive); in that of `COc1cncc(-c2cnc3sc(NCCc4ccccn4)nn23)c1`, 74.1% (active); in that of `COc1ccc(NC(=O)/C(Cl)=C(/Cl)S(=O)Cc2ccc(C)cc2)cn1` (stereo not drawn), 90% (active).
Turning to `COc1ccc(-c2cc(C(=O)N(C)Cc3ccc(OC)c(OC)c3OC)c3ccccc3n2)cc1OC`, the inhibition was 27% (inactive).
In the case of `CCOC(=O)C1(C)CCCN(C(=O)c2ccc(N(C)C)cc2)C1` (stereo not drawn), the inhibition is -1.1% (inactive).
